AmpC inh no det: Promiscuous and Specific Inhibitors of AmpC Beta-Lactamase (assay without detergent); Potency, µM (series often up to 28.7 µM), for the others: at the top dose activity change, negative = inhibition; actives 1.8% (n = 71,000); AmpC nitrocefin hydrolysis, absorbance 480 nm, no detergent; also: % of control where 0% means no effect
Target sequence (P00811 whole entry, looked up): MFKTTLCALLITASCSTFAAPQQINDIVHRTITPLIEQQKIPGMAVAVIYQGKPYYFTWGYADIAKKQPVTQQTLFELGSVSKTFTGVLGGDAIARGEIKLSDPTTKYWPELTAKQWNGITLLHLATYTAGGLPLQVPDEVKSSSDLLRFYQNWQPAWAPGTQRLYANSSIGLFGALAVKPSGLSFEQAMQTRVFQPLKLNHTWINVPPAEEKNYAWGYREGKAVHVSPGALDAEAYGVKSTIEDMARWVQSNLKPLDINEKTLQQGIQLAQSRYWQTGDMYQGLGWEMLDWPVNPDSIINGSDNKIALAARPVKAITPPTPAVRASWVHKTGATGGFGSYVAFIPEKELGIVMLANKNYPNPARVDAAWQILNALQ
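AmpC in 20 mM phosphate buffer pH 7.0 was preincubated 15 min at room temperature with compounds. Nitrocefin (800 uM stock) was then added and hydrolysis followed at 480 nm every 20 s for 4 min.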
LT uptake inh: qHTS Assay for Anthrax Lethal Toxin Internalization; Cells, anthrax lethal toxin internalization, FRET ratio (460/530); Potency, µM (top dose mostly 40 µM), for the others: at the top dose activity change, negative = inhibition, actives largely listed as inhibitors; actives 0.67% (n = 70,000); AID 912, 2007; also: % is scaled to controls: 0 for no effect and ±100 for the full control effect; nearly all actives have a fitted effect of over 50% in size
AmpC det inh: Promiscuous and Specific Inhibitors of AmpC Beta-Lactamase (assay with detergent); purified AmpC, nitrocefin hydrolysis with detergent; Potency, µM (doses to about 28.7 µM), for inactives: at the top dose activity change, negative = inhibition; AID 584, 2007; P00811; actives 0.09% (n = 71,000); active = well fitted curve in the direction sought with a large enough effect; inconclusive = small, poorly fitted or top-dose-only effect; also: % is scaled to controls: 0 for no effect and ±100 for the full control effect
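E. coli AmpC (5.3 nM) in 20 mM phosphate pH 7.0 with 0.01% Triton X-100, preincubated 15 min RT with compound; nitrocefin (2 uL of 800 uM stock) hydrolysis followed by 480 nm absorbance every 20 s over 4 min.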
Prx2 Sm inh: Schistosoma Mansoni Peroxiredoxins (Prx2); Schistosoma mansoni peroxiredoxin 2 (Prx2); S. mansoni Prx2 activity coupled to TGR/GSH (TGR is thioredoxin glutathione reductase), NADPH fluorescence loss, qHTS; Potency, µM; actives 0.07% (n = 65,000); AID 448, 2006
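Activity is read as the drop in NADPH fluorescence (365/450 nm), recorded every 30 sec for 8 min after H2O2 addition. Prx2 is coupled to TGR-driven NADPH oxidation through glutathione, in phosphate buffer pH 7.4.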
* hit, by the source's call; ? = inconclusive; / = not tested or not shown; [ ] = dose if it differs, or a comment. Compounds with a hit are over-represented: about 2.6% of the library has one in this group of screens. Unless noted, calls follow the shape of the full dose curve. Potency is read from the fitted curve at half-maximal effect.

SMILES | AmpC inh no det | LT uptake inh | AmpC det inh | Prx2 Sm inh
CC(=O)N1CCN(c2ccc(NC(=O)c3ccc(C(C)(C)C)cc3)cc2)CC1 | 123% | 10µM* | 7% | >57
Cc1cc(NC(=O)CCS(=O)(=O)c2nc(-c3ccccc3)cc(C(F)(F)F)n2)no1 | -11% | 7.9µM* | -3% | >57
Nc1ncnc2c1ncn2[C@@H]1O[C@@H](C(=O)NC2CC2)[C@H](O)[C@@H]1O | -6% | 10% | 0% | >57
Cc1n[nH]c(C)c1S(=O)(=O)N1CCCC(C(=O)NCc2cccs2)C1 (configuration not stated) | 14% | -3% | -1% | >57
N#CC1=C2SCN(c3ccccc3)CN2C(=O)CC1c1ccccc1Cl (configuration not stated) | 2.5µM* | ? | 9% | >57
O=C(O)/C=C\c1c2ccc(=O)c(O)c-2oc2c(O)c(O)ccc12 | 1.6µM* | ? | 2µM* | >57
C[C@H]1[C@H](C)CC[C@]2(C(=O)O)CC[C@]3(C)C(=CC[C@@H]4[C@]5(C)C[C@H](O)[C@@H](O)[C@@](C)(CO)[C@@H]5[C@H](O)C[C@@]43C)[C@H]12 | 40%[5.75 µM] | -3%[8 µM] | -4%[5.75 µM] | >57
O=[N+]([O-])c1cccc(/C=N\Nc2ccc3ccccc3n2)c1O | -10%[5.75 µM] | -9%[8 µM] | 0%[5.75 µM] | >57
O=C(CSc1nnc(-c2ccccc2O)o1)Oc1ccc(OCc2ccccc2)cc1 | 13µM*[single pt active] | -13% | -7% | >57
N#Cc1c(N)nc2c(c1-c1ccc3c(c1)OCO3)CCCCCC2 | 8% | -25% | 0% | >57
Cc1ccc(C[C@H](Cc2nc3ccccc3[nH]2)c2nc3ccccc3[nH]2)cc1 | -10% | ? | 1% | >57
CNc1ccc2oc(C[C@@H]3O[C@@]4(CC[C@H]3C)O[C@@H]([C@@H](C)C(=O)c3ccc[nH]3)[C@@H](C)C[C@H]4C)nc2c1C(=O)O | 6% | ? | -11% | >57
c1ccc(-c2ccc(N3CC4(CCNCC4)C3)cc2)cc1 | 82% | 13µM* | -3% | >57
O=C(CSc1nnc(COc2ccc(Cl)cc2)o1)N1CCN(c2ccccc2)CC1 | -11% | ? | -1% | >57
COC[C@@H]1OC(=O)c2coc3c2[C@]1(C)C1=C(C3=O)[C@H]2CCC(=O)[C@]2(C)C[C@@H]1OC(C)=O | -9% | ? | 0% | >57
Nc1ncnc2c1nc(Sc1ccc(Cl)cc1)n2[C@@H]1O[C@H]2COP(=O)(O)O[C@@H]2[C@H]1O | 5% | 2% | -3% | >57
CCCN1CCN(CCCNC(=O)Cn2nc(-c3ccc(Cl)cc3)ccc2=O)CC1 | 3% | ? | -2% | >57
O=C1CCc2cc(S(=O)(=O)NC(C(=O)NCc3cccnc3)c3ccccc3)ccc2N1 (configuration not stated) | 4µM*[single pt active] | 1% | 12% | >57
Fc1ccc(C2CC(c3ccccc3)n3ncnc3N2)cc1 (configuration not stated) | 20% | -30% | -5% | >57
N#Cc1nc(-c2ccccc2F)oc1NCc1cccc2c1OCO2 | 13% | 11% | -4% | >57
COCCOC(=O)c1[nH]c2c(c1C)C(=O)CC(c1cc(OC)ccc1OC)C2 (configuration not stated) | 23% | 3% | 13% | >57
CCN1CCN(C(=O)N[C@H](C(=O)N[C@@H]2C(=O)N3C(C(=O)O)=C(CSc4nnnn4C)CS[C@@H]23)c2ccc(O)cc2)C(=O)C1=O | -11%[12.8 µM] | -4%[3.58 µM] | -4%[12.8 µM] | >57
Cc1cc(=O)oc2cc(OCC#N)ccc12 | 4µM*[single pt active] | -5% | 9% | >57
Cn1c(=O)c2nc(-c3ccc(Cl)cc3Cl)oc2c2ccccc21 | 2.5µM* | -19% | 13% | >57
CCc1ncc(C(O)c2cccc(OC)c2OC)n1C (configuration not stated) | -13% | 1% | -6% | >57
SMILES | AmpC inh no det | LT uptake inh | AmpC det inh | Prx2 Sm inh
COc1ccc(NC(=O)c2cc(-c3cc(C)ccc3O)n[nH]2)cc1Cl | -12% | ? | -3% | >57
Cc1c(C(=O)N2CCCC2)oc2c1-c1[nH]ncc1CC2 | 4µM*[single pt active] | 6% | 10% | >57
O=C1C(SCCO)=C(SCCO)C(=O)c2ccccc21 | 10% | 4µM* | 10% | >57
O=c1ccc2cc(O[C@@H]3O[C@@H](CO)[C@@H](O)[C@@H](O)[C@H]3O)c(O)cc2o1 | 0% | ? | 1% | >57
NC(=NCCCCCCN=C(N)/N=C(\N)Nc1ccc(Cl)cc1)/N=C(\N)Nc1ccc(Cl)cc1 | 2.5µM* | ? | 1% | >57
OC[C@@H]1O[C@@H](n2cnc3c(NCCc4ccccc4)ncnc32)[C@@H](O)[C@H]1O | 2% | ? | -1% | >57
CC(C)C[C@H](NC(=O)[C@@H](NC(=O)N[C@@H](Cc1ccccc1)C(=O)O)[C@H]1CCN=C(N)N1)C(=O)N[C@H](C=O)Cc1ccccc1 | 69% | ? | 0% | >57
O=C(CSc1nnc(Cc2cc(=O)[nH]c(=O)[nH]2)n1-c1ccc(F)cc1)NC1CCCC1 | 4µM*[single pt active] | -2% | 3% | >57
COc1ccc(NC(=O)Cn2nnc(-c3ccccc3NC(=O)c3ccco3)n2)cc1 | 13µM* | -1% | 9% | >57
CCOC(=O)SC1=N/C(=C\c2ccc(N(C)C)cc2)C(=O)S1 | 16µM* | -4% | 5µM* | >57
C=CC1CC=CCC1 (configuration not stated) | -14% | -1% | 10% | /
CCCCCCNC(=O)c1c(O)c2ccccc2[nH]c1=O | 13µM* | 22% | 2% | >57
Cn1cnnc1SCC(=O)Nc1sc2c(c1C(N)=O)CCC2 | 10µM* | ? | -8% | >57
Cc1ccccc1NS(=O)(=O)c1ccc2[nH]cc(C(=O)N(C)Cc3ccco3)c(=O)c2c1 | -14% | 6% | 1% | >57
CCN(CC)CCCNC(=O)CC1Oc2ccc(C)cc2NC1=O (configuration not stated) | 4µM*[single pt active] | 5% | 13% | >57
COCCNC(=O)c1ccc(CS(=O)(=O)c2c(Cl)cccc2Cl)o1 | 20% | 1% | 7% | >57
COc1ccc(S(=O)(=O)Cc2ccc(C(=O)N3CCOCC3)o2)cc1 | 4µM*[single pt active] | 2% | 13% | >57
Nc1nc2c(s1)CC(c1ccccc1)CC2 (configuration not stated) | 7.9µM* | 4% | 8% | >57
CN1CCN(S(=O)(=O)c2ccc(NC(=O)Nc3cccc(Cl)c3)cc2)CC1 | 13% | 13µM* | -3% | >57
C[C@@H](C(=O)Nc1ccc2ccccc2c1)[C@H]1C[C@]1(C)[C@H](NC(=O)OCc1ccccc1)c1ccccc1 | 7.9µM* | ? | 2% | >57
O=C(O)[C@@H]1[C@H](C(=O)O)[C@]2(Cl)C(Cl)=C(Cl)[C@@]1(Cl)C2(Cl)Cl | -11%[5.75 µM] | -6%[8 µM] | -5%[5.75 µM] | >57
CCNc1ncc2nc(C)c(=O)n(-c3ccc(OC)cc3)c2n1 | 15% | -29% | -4% | >57
N#CCCCC[N+]12CN3CN(CN(C3)C1)C2 | -4%[5.75 µM] | ? | -4%[5.75 µM] | >57

Screening results (PubChem BioAssay)
